Results filed as inconclusive are left out. A number with no mark means an inactive call. Active and inactive are the calls of the source. The call rests on the fitted dose curve; in most records, active means well fitted curve in the direction sought with a large enough effect in the repeat runs; inconclusive means weak or mixed curves; inactive means no such curve, though single readings can be large; an effect the other way counts as inactive or inconclusive.

Assay [1] has as its target Cytochrome P450 2D6 (Homo sapiens) (UniProt P10635). In words: Cytochrome P450 Family 2 Subfamily D Member 6 (CYP2D6) small molecule antagonists: luciferase reporter qHTS assay (AID 1671196). Further: nearly all actives have a fitted effect of over 50% in size. Put shortly: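 P450-Glo format: CYP2D6 converts a proluciferin substrate to luciferin in an NADPH-driven reaction lasting 1 h at room temperature. Light output, proportional to CYP2D6 activity, reflects interference by test chemicals.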
(In general: Reporter assays use an easily measured gene product as a stand-in for the process of interest.)

Assay [2] has as its target Cytochrome P450 2C19 (Homo sapiens) (UniProt P33261). In words: Cytochrome P450 Family 2 Subfamily C Member 19 (CYP2C19) small molecule antagonists: luciferase reporter qHTS assay (AID 1671197). Further: nearly all actives have a fitted effect of over 65% in size. The procedure, abridged:
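P450-Glo CYP2C19 screening system; proluciferin substrate; DMSO compound stocks; 10 min RT preincubation; NADPH regeneration, 1 h at 37C; luciferin detection reagent, 20 min RT; luminescence as RLU.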

Assay [3] deals with Cytochrome P450 2C9 (Homo sapiens) (UniProt P11712). Nature of the assay: Cytochrome P450 Family 2 Subfamily C Member 9 (CYP2C9) small molecule antagonists: luciferase reporter qHTS assay (AID 1671198). Further: nearly all actives have a fitted effect of over 50% in size. Put shortly: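 P450-Glo proluciferin substrate with CYP2C9 enzyme; 10 min RT preincubation, then NADPH regeneration 1 h at 37C; luciferin detection reagent 20 min RT, luminescence in relative luminescence units.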

For assay [4], the target named is Cytochrome P450 3A4 (Homo sapiens) (UniProt P08684). In words: Cytochrome P450 Family 3 Subfamily A Member 4 (CYP3A4) small molecule antagonists: luciferase reporter qHTS assay (AID 1671201). Further: nearly all actives have a fitted effect of over 50% in size. The procedure, abridged: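 P450-Glo CYP3A4 luminescent assay: compounds preincubated 10 min at room temperature with enzyme and proluciferin substrate, NADPH regeneration added, 1 h room-temperature reaction, stopped with luciferin detection reagent; luminescence read after 20 min. Ketoconazole positive control.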

Assay [5] addresses Cytochrome P450 1A2 (Homo sapiens) (UniProt P05177). In words: Cytochrome P450 Family 1 Subfamily A Member 2 (CYP1A2) small molecule antagonists: luciferase reporter qHTS assay (AID 1671199). Further: nearly all actives have a fitted effect of over 50% in size. The procedure, abridged:
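Inhibition of CYP1A2 conversion of proluciferin to luciferin, detected by luminescence. Reaction run 1 h at room temperature with NADPH regeneration after brief compound preincubation.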

In assay [6] the target is Voltage-gated inwardly rectifying potassium channel KCNH2 (Homo sapiens) (UniProt Q12809). In words: Human Ether-a-go-go-Related Gene (hERG) channel small molecule antagonists: fluorescence cell-based qHTS assay (AID 1671200). Further: nearly all actives have a fitted effect of over 50% in size. Put shortly: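 hERG-U2OS cells plated overnight at 37 C, loaded with FluxOR II dye 1 h at RT in dark; after 10 min, thallium stimulus added. Fluorescence (480/540 nm) read kinetically for 2 min at 1 s intervals.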
On the technique in general: hERG is a cardiac potassium channel; its block is linked to QT prolongation.
Potency means the concentration at half of the fitted maximal effect.

Chain of Cytochrome P450 2C19 (Homo sapiens) (P33261 whole entry, looked up): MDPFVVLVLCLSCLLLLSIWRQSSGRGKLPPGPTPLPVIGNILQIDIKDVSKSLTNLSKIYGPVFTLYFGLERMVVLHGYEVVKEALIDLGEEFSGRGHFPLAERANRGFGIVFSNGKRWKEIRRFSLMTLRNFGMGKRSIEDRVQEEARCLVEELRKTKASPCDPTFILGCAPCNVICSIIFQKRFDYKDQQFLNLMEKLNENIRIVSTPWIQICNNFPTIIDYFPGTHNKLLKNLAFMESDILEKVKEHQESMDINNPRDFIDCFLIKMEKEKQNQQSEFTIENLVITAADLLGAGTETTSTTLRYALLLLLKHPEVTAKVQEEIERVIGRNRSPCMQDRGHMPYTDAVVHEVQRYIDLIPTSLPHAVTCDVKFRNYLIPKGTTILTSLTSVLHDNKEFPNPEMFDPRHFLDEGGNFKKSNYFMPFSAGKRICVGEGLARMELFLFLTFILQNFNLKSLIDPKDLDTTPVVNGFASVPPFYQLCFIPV
Chain of Cytochrome P450 1A2 (Homo sapiens) (P05177 whole entry, looked up): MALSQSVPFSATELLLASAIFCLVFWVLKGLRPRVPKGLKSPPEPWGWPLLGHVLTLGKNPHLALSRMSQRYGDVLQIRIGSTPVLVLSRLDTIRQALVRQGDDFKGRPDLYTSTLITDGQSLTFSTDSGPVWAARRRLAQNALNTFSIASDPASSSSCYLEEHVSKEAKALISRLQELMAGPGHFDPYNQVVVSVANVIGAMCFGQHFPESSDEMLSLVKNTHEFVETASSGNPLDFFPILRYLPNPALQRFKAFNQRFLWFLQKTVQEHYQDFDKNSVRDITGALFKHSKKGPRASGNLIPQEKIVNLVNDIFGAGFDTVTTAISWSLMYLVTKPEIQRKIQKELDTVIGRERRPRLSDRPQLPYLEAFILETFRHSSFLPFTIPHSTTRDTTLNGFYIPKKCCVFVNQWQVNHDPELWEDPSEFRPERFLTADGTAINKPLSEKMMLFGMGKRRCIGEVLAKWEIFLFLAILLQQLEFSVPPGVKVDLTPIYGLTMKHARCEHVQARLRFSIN
Chain of Voltage-gated inwardly rectifying potassium channel KCNH2 (Homo sapiens) (Q12809 whole entry, looked up): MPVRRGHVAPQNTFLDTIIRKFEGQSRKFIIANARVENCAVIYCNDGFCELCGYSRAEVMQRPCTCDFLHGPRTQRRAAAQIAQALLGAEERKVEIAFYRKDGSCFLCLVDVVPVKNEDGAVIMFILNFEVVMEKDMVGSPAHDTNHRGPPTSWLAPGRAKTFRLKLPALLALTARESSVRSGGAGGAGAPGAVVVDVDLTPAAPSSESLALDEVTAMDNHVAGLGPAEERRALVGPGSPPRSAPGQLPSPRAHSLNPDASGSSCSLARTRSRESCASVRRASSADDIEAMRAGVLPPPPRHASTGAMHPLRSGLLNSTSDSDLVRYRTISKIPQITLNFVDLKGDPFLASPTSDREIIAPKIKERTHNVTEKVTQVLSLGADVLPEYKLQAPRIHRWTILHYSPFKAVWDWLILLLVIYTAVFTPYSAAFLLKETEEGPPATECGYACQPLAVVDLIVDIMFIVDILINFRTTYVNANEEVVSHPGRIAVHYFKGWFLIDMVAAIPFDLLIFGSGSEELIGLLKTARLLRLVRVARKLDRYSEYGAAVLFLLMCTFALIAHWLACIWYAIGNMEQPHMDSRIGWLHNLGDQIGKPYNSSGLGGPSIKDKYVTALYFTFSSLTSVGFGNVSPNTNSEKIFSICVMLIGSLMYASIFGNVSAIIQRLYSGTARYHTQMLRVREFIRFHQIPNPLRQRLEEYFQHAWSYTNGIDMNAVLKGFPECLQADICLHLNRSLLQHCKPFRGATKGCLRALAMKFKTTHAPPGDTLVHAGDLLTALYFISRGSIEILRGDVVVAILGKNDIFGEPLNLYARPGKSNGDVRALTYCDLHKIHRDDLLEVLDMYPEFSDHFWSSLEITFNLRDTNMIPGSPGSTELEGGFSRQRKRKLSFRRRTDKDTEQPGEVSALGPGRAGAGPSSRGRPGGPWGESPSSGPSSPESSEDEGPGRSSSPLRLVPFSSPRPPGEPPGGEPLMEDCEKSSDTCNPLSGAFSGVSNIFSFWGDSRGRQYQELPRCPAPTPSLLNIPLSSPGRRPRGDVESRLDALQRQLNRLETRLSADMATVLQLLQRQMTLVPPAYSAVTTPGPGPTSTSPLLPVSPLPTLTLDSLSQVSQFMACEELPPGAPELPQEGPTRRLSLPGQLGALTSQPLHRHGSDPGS
Chain of Cytochrome P450 2C9 (Homo sapiens) (P11712 whole entry, looked up): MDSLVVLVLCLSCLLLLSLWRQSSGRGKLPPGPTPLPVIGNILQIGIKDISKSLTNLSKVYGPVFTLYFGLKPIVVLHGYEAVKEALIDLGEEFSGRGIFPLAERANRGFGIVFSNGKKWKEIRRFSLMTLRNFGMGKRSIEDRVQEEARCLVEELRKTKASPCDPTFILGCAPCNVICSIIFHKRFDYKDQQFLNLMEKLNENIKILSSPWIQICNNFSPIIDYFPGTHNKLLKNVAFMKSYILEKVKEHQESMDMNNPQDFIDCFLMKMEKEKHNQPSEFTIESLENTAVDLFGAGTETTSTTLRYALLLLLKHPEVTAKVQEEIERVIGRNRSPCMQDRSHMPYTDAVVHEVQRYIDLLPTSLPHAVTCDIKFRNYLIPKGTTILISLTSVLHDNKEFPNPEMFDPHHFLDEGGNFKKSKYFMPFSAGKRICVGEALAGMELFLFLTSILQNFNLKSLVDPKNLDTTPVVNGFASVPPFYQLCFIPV
Chain of Cytochrome P450 2D6 (Homo sapiens) (P10635 whole entry, looked up): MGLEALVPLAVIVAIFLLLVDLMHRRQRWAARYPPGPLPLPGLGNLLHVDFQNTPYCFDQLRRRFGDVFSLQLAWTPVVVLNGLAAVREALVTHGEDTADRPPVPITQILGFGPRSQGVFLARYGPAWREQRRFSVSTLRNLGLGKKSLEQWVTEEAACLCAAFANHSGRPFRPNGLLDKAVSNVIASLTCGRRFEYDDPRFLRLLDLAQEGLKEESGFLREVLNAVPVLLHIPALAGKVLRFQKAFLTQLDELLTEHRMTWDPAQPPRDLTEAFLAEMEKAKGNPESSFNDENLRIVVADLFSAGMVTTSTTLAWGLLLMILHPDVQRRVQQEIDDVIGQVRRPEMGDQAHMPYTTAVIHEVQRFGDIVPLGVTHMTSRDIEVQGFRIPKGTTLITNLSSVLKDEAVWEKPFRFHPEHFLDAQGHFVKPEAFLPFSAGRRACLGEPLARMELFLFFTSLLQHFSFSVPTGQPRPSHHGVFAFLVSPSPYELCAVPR
Chain of Cytochrome P450 3A4 (Homo sapiens) (P08684 whole entry, looked up): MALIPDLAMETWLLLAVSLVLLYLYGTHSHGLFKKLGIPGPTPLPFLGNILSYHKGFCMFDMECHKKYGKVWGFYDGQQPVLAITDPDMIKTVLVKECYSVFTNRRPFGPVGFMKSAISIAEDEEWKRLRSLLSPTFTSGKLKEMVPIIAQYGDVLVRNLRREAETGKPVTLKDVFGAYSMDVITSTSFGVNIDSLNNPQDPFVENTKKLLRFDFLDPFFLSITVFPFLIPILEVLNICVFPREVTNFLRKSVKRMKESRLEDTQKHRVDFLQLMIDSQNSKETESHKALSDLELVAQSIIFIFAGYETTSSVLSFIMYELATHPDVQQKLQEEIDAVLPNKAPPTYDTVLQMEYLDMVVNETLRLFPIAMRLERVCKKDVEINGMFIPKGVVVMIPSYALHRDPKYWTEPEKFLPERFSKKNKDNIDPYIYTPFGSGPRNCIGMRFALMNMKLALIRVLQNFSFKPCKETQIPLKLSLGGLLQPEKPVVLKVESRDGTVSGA

In the case of `Cc1ccco1`, in assay [1], the Potency was 34.8 µM (active). Further, the Potency entry in assay [2], in assay [3] and in assay [4] was “inactive” each time.

`CC(=O)NC1(c2cccc(F)c2)CCN(CC[C@@]2(c3ccc(Cl)c(Cl)c3)CN(c3ccccc3)C(=O)CO2)CC1`: the Potency in assay [1] is 28.3 µM (active); in assay [2], 6.34 µM (active); in assay [6] it was 13.8 µM (active). Further, the Potency result in assay [5] and in assay [4] was “inactive” throughout.

In the case of `CCCCCCCCOc1ccc(C(=O)O)cc1`, the Potency result in assay [1], in assay [5], in assay [6] and in assay [4] was “inactive” in each case. The Potency in assay [2] is 49.7 µM (active).

On to `Oc1cccc(Nc2ccccc2)c1`, for which the Potency in assay [1] was 37.1 µM (active); in assay [2], 13.2 µM (active); in assay [5], 11.7 µM (active); in assay [4], 29.5 µM (active). In addition, the Potency result in assay [6] is “inactive”.

In the case of `Cc1ccccc1N=C(N)Nc1ccccc1C`, the Potency in assay [1] was 0.0156 µM (active). For the same compound, the Potency result in assay [2], in assay [5] and in assay [6] was “inactive” in each case.

As for `CC1CC(C)C(=O)C1=O` (configuration not stated), the Potency result in assay [1], in assay [2], in assay [5], in assay [6] and in assay [4] was “inactive” in each case.

In the case of `NC(=O)c1ccncc1`, the Potency entry in assay [1], in assay [2], in assay [3], in assay [6] and in assay [4] was “inactive” throughout.

On to `O=C(O)CCc1nc(-c2ccccc2)c(-c2ccccc2)o1`, for which the Potency entry in assay [1], in assay [2], in assay [5], in assay [6] and in assay [4] was “inactive” in each case.

Turning to `COC(=O)[C@H]1[C@H]2C[C@@H]3c4[nH]c5cc(OC)ccc5c4CCN3C[C@H]2C[C@@H](OC(=O)/C=C/c2ccc(O)c(OC)c2)[C@@H]1OC`, the Potency result in assay [1], in assay [2] and in assay [5] was “inactive” in each case. The Potency in assay [6] was 0.848 µM (active).

As for `CCOC(=O)/C=C/C(=O)OCC`, the Potency result in assay [1], in assay [2], in assay [3], in assay [6] and in assay [4] was “inactive” each time.

Turning to `C[C@@]12CCC[C@H]1[C@@H]1CC[C@H]3C[C@@H](O)CC[C@]3(C)[C@H]1CC2`, the Potency result in assay [1], in assay [5] and in assay [6] was “inactive” throughout. Further, the Potency in assay [2] is 7.76 µM (active).

As to `O=C(Cn1ccnc1[N+](=O)[O-])NCCO`, the Potency result in assay [1], in assay [2], in assay [5], in assay [6] and in assay [4] was “inactive” in each case.

For `O=C1NC(=O)c2cc([N+](=O)[O-])ccc21`, the Potency was 63.8 µM (active) in assay [1], 71.6 µM (active) in assay [2], 28.5 µM (active) in assay [5] and 32 µM (active) in assay [4]. In addition, the Potency entry in assay [6] is “inactive”.

On to `CCC1CO1` (configuration not stated), for which the Potency entry in assay [1], in assay [2], in assay [3], in assay [6] and in assay [4] was “inactive” each time.

As for `Cc1ccc(CO)cc1`, the Potency entry in assay [1], in assay [2], in assay [6] and in assay [4] was “inactive” in each case. Further, in assay [5], the Potency is 32.1 µM (active).

Consider `C[C@]1(Cn2ccnn2)[C@H](C(=O)O)N2C(=O)C[C@H]2S1(=O)=O`, for which the Potency result in assay [1], in assay [2], in assay [5], in assay [6] and in assay [4] was “inactive” each time.

Turning to `CC(C)(c1ccccc1)c1ccccc1`, the Potency in assay [1] is 58.8 µM (active). Further, the Potency result in assay [2], in assay [3] and in assay [4] was “inactive” each time.

As for `C(=C\c1ccccc1)/c1ccccc1`, the Potency result in assay [1] and in assay [6] was “inactive” in each case. Moreover, the Potency in assay [2] is 44.4 µM (active); in assay [5] it was 4.99 µM (active).

For the compound `Cc1c(C)c2c(c(C)c1OC(=O)CCC(=O)OCCO)CC[C@@](C)(CCC[C@H](C)CCC[C@H](C)CCCC(C)C)O2`, the Potency entry in assay [1], in assay [2] and in assay [6] was “inactive” in each case. Also, the Potency in assay [5] is 27.5 µM (active).

On to `Clc1ccc(Nc2nnc(Cc3ccncc3)c3ccccc23)cc1`, for which the Potency in assay [1] was 17.4 µM (active); in assay [2] it was 2.19 µM (active); in assay [5], 1.44 µM (active). The Potency entry in assay [6] is “inactive”.

Consider `CC(O)c1ccccc1` (configuration not stated), for which the Potency result in assay [1], in assay [2], in assay [3], in assay [6] and in assay [4] was “inactive” in each case.

For `O=C1c2ccccc2C(=O)C1c1nc2ccccc2c(Br)c1O`, the Potency result in assay [1], in assay [2] and in assay [6] was “inactive” throughout. For the same compound, in assay [5], the Potency is 10 µM (active).

Consider `CC(=O)N/N=C/c1ccc([N+](=O)[O-])o1`, for which the Potency result in assay [1], in assay [2], in assay [3] and in assay [4] was “inactive” throughout.

Take `CCC(=O)OC`: the Potency entry in assay [1], in assay [2], in assay [5], in assay [6] and in assay [4] was “inactive” throughout.

Regarding `C=Cc1ccc(S(=O)(=O)O)cc1`, the Potency entry in assay [1], in assay [2], in assay [6] and in assay [4] was “inactive” in each case. Moreover, the Potency in assay [5] is 71 µM (active).

As to `Cc1cc(O)ccc1O`, the Potency result in assay [1], in assay [5] and in assay [6] was “inactive” each time. Also, the Potency in assay [2] is 25.5 µM (active).

`O=Cc1c2ccccc2c(Cl)c2ccccc12`: the Potency result in assay [1], in assay [2], in assay [6] and in assay [4] was “inactive” in each case. Besides, the Potency in assay [5] was 1.38 µM (active).

With `Cc1cscn1`, the Potency entry in assay [1], in assay [2], in assay [3] and in assay [4] was “inactive” in each case.

For the compound `C=C1C[C@@]23CC[C@H]4[C@@](C)(CCC[C@@]4(C)C(=O)O[C@@H]4O[C@H](CO)[C@@H](O)[C@H](O)[C@H]4O)[C@@H]2CC[C@]1(O[C@@H]1O[C@H](CO)[C@@H](O)[C@H](O[C@@H]2O[C@H](CO)[C@@H](O)[C@H](O)[C@H]2O)[C@H]1O[C@@H]1O[C@H](CO)[C@@H](O)[C@H](O)[C@H]1O)C3`, the Potency result in assay [1], in assay [2], in assay [5], in assay [6] and in assay [4] was “inactive” throughout.

`C=CC(C)(CCC=C(C)C)OC(=O)CC(C)C` (configuration not stated): the Potency entry in assay [1] and in assay [6] was “inactive” in each case. In addition, the Potency in assay [2], in assay [3] and in assay [4] was 35.6 µM (active) each time.

Take `CC(C)C[C@H](NC(=O)[C@H](CCc1ccccc1)NC(=O)CN1CCOCC1)C(=O)N[C@@H](Cc1ccccc1)C(=O)N[C@@H](CC(C)C)C(=O)[C@@]1(C)CO1`: the Potency result in assay [1], in assay [2], in assay [5] and in assay [6] was “inactive” in each case.

Turning to `CC1(C)S[C@@H]2[C@H](NC(=O)C(c3ccccc3)S(=O)(=O)O)C(=O)N2[C@H]1C(=O)O` (some centres not stated), the Potency result in assay [1], in assay [2], in assay [3], in assay [6] and in assay [4] was “inactive” each time.

With `CC(=O)c1cc2ccccc2s1`, the Potency result in assay [1], in assay [2], in assay [6] and in assay [4] was “inactive” throughout. Also, in assay [5], the Potency was 6.92 µM (active).

On to `CC1=Nc2ccc3ccccc3c2C1(C)C`, for which the Potency is 35.6 µM (active) in assay [1], 8.94 µM (active) in assay [2] and 20 µM (active) in assay [5]. The Potency entry in assay [6] and in assay [4] was “inactive” each time.
